Assay results from PubChem BioAssay (NCATS).
Results filed as inconclusive are left out. Entries that show only a call come without a potency. Active and inactive are the calls of the source. Calls come from the whole dose curve; as a rule, active = well fitted cell-killing curve with a large enough effect; inconclusive = small, poorly fitted or top-dose-only effect, or effect the other way; inactive = flat fitted curve, though single readings scatter.

test system: Hek293T; assay: Primary qHTS to identify gynecologic anti-cancer compounds using libraries of approved drugs and bioactive compounds (AID 1345084); settings: Gynecologic cancer cell panel viability, ATPlite luminescence, 48 h, control line for the selectivity index; series mostly up to 57.5 µM; note: nearly all actives have a fitted effect of over 55% in size
Procedure, shortened: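 Five-point cytotoxicity, 48 h drug exposure at 37 C, 5% CO2, on cells seeded 16 h beforehand. ATP content read by ATPlite luminescence.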

Row | Structure (SMILES) | Potency | activity change, negative = cytotoxicity
1 | O=C(Nc1ccn(Cc2ccc(O)cc2C(F)(F)F)n1)c1c(F)cccc1F | inactive | –
2 | CC(O)C(C)n1ncn(-c2ccc(N3CCN(c4ccc(OCC5COC(Cn6cncn6)(c6ccc(Cl)cc6Cl)O5)cc4)CC3)cc2)c1=O (stereo not given) | inactive | –
3 | C[C@@H]1O[C@@H](O[C@H]2[C@@H](OC(=O)[C@]34CCC(C)(C)CC3C3=CCC5[C@@]6(C)C[C@H](O)[C@H](O[C@@H]7O[C@H](CO)[C@@H](O)[C@H](O)[C@H]7O[C@@H]7OC[C@@H](O)[C@H](O)[C@H]7O)[C@@](C)(C(=O)O)C6CC[C@@]5(C)[C@]3(C)CC4)OC[C@H](O)[C@@H]2O)[C@H](O)[C@H](O)[C@H]1O[C@@H]1OC[C@@H](O)[C@H](O)[C@H]1O (stereo not given in full) | – | -3.38% [at 6.55 µM] (inactive)
4 | CCOc1cc(C(C)(C)C)ccc1C1=N[C@@](C)(c2ccc(Cl)cc2)[C@@](C)(c2ccc(Cl)cc2)N1C(=O)N1CCN(CC(=O)N2CCOCC2)CC1 | inactive | –
5 | O=C(NO)c1ccc(CC(=O)N(CCO)c2ccccc2)cc1 | inactive | –
6 | CCCCNc1ncc(-c2ccc(CN3CCOCC3)cn2)c(NC2CCC(O)CC2)n1 (stereo not given) | inactive | –
7 | CN1CCN(S(=O)(=O)c2ccc(-c3cnc(N)c(C(=O)Nc4cccnc4)n3)cc2)CC1 | inactive | –
8 | COc1ccc2nc3n[nH]c(C)c3c(NCCOCCO)c2c1 | inactive | –
9 | CC(C)C[C@@H]1NC(=O)[C@@H](Cc2ccccc2)NC(=O)C(CCCCCC(=O)C2CO2)NC(=O)[C@@H]2CCCCN2C1=O (stereo not given in full) | inactive | –
10 | CCN(CC)CCCCCCNc1cc(OC)cc2c(C)ccnc12 | inactive | –
